Screening data from PubChem.
KCNH2 3.1 block: qHTS for Inhibitors of KCHN2 3.1: Mutant qHTS. Potassium voltage-gated channel subfamily H member 2, brain isoform KCNH2 3.1 (human). U2OS KCNH2 3.1, thallium flux FluxOr; active compounds read low. activity change, % (tested at about 1.8 µM). 0.95% of 340,000 active. AID 720553, 2013;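 active = maximum activity change below -70%; inconclusive = maximum activity change from -70% to -50%; inactive = maximum activity change above -50%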;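 note: thallium influx rate constant from kinetic fluorescence after stimulation buffer; % is set by controls: 0 for no effect and ±100 for the full control effect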
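Virally transduced U2OS (3.1 isoform, 4 h infection in dark at RT) → overnight 37 C → FluxOr + Red40 in HBSS/HEPES, 45 min → stimulation buffer, 2 min kinetic read → rate constant vs DMSO controls.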
TRPML1 blocker: qHTS for Inhibitors of the Human Mucolipin Transient Receptor Potential 1 (TRPML1). activity change, negative = inhibition, % (no concentration beside the values). TRPML1-inducible cells, Ca2+ dye fluorescence, FDSS; active compounds read low; inhibition of EC80 agonist-evoked calcium signal. Mucolipin-1 (Homo sapiens), Q9GZU1. AID 624415, 2012. 0.02% of 390,000 active; in the data active = activity change below about -50%; inconclusive = between about -30% and that limit;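 note: stimulus is agonist 54-4 at its EC80 concentration; % is set by controls: 0 for no effect and ±100 for the full control effect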
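Calcium fluorescence in TRPML1-DL cells induced overnight with Tet: a 110 s read after compound pin addition, then a 110 s antagonist read after challenge with 54-4 at 4 uM final (EC80).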
Glioma ERSR ind: qHTS for Inducers of the Endoplasmic Reticulum Stress Response (ERSR) in Human Glioma: qHTS | U87-MG GRP78 promoter luciferase reporter, 16 h | Potency, µM, for the others: top-dose activation, actives largely listed as activators | 0.02% of 420,000 active | AID 602332, 2012; active = well fitted activation curve with a large enough effect; inconclusive = small, poorly fitted or top-dose-only effect; inactive = no such curve, though single readings can be large or run the other way; note: potency is the fitted concentration of half-maximal effect; series mostly up to about 76 µM; % of control where 0% means no effect; nearly all actives have a fitted effect of over 35% in size
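Stably transfected U87-MG human glioma cells carrying a GRP78-based luminescent sensor were seeded at 1000 cells/well, pin-dosed with compounds and incubated 16 h. Luciferase reagent was then added, and end-point luminescence was read after 10 min at room temperature.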
TRPML1 ag: qHTS for Agonists of the Human Mucolipin Transient Receptor Potential 1 (TRPML1). 0.12% of 410,000 active. Mucolipin-1 (Homo sapiens), Q9GZU1. activation, % (test concentration not listed). TRPML1-expressing cells, Ca2+ dye fluorescence, FDSS; in the data active = activation above about 50%; inconclusive = mostly about 30% to 49%; note: 0% is about no effect
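Cells: TRPML1-DL, 1X Tet inducer, ~16 h at 37 degrees C/5% CO2. Dye: ABD Ca8 no-wash + quencher, 45-90 min RT. Read: 10 s baseline, compound add, 110 s agonist phase; 54-4 EC80 (4uM final), 110 s antagonist phase.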
hERG WT inh: qHTS for Inhibitors of KCHN2 3.1: Wildtype qHTS. U2OS, BacMam KCNH2, thallium flux FluxOr; active compounds read low. activity change, % at 1.84 µM. 0.37% of 340,000 active;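 active = maximum activity change below -70%; inconclusive = maximum activity change between -70% and -50%; inactive = maximum activity change above -50%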; note: % is set by controls: 0 for no effect and ±100 for the full control effect
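U2OS cells transduced with wild-type KCNH2 virus are loaded with FluxOr dye for 45 min, and thallium flux is measured in kinetic reads before and after stimulation buffer. Rate constants are normalized to DMSO controls.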
TSG101-PTAP inh: qHTS Assay for Iinhibitors of HIV-1 Budding by Blocking the Interaction of PTAP/TSG101; Tumor susceptibility gene 101 protein (Homo sapiens), Q99816; Fluorescence polarization, FITC-PTAP peptide / Tsg101 binding; Potency, µM (series often up to 115 µM), without a hit: at the highest dose activity change, negative = inhibition, hits mostly inhibitors; 340,000 tested, under 10 active; active = well fitted inhibition curve with a large enough effect in the main read-out, with a control signal flat, not every such curve was filed as active; inconclusive = small, poorly fitted or top-dose-only effect, or effect the other way, or a change in a side signal; inactive = no such curve, though single readings can be large or run the other way; note: potency is the fitted concentration of half-maximal effect; % of control where 0% means no effect
Target sequence (Q99816 whole entry, looked up): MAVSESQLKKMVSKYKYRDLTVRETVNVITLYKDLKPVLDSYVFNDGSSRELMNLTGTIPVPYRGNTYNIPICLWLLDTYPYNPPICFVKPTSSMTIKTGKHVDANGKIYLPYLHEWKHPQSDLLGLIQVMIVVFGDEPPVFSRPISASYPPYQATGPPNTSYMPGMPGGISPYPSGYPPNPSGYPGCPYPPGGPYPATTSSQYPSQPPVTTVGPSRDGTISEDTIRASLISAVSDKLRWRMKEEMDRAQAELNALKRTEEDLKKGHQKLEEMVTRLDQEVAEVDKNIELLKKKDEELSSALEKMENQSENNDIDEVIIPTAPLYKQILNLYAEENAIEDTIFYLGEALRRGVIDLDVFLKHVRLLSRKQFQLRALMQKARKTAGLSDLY
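Fluorescence anisotropy tracks displacement of a FITC-tagged PTAP peptide (50 nM) from the Tsg101 binding domain (10 uM), following a 20 min room-temperature incubation at pH 7.5.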
* hit, by the source's call; u = inconclusive; x = no result given. Shown are actives, neighbours in structure and some others; about 1% of the full set was active somewhere.

SMILES	KCNH2 3.1 block	TRPML1 blocker	Glioma ERSR ind	TRPML1 ag	hERG WT inh	TSG101-PTAP inh
CN1C(=O)[C@]23CC4=CC=C[C@H](O)[C@H]4N2C(=O)[C@@]1(CO)SS3	x	x	-12%	x	x	x
CN1/C(=C\C=C2C(=O)NC(=S)NC2=O)C(C)(C)c2ccccc21	-27	-18	-6%	117*	-28	u
COC(=O)C1=C(c2cccc(OC)c2OC)C[C@@H]2CC[C@H]1N2C(=O)NCCO	-1	-22	-2%	0	5	-2%
COC(=O)C1=C(c2ccc(OC(F)(F)F)cc2)C[C@@H]2CC[C@H]1N2C(=O)N1CCC(C)CC1	-15	-5	-3%	0	22	-10%
O=C1NC(=O)C(=Cc2csc3ccccc23)C(=O)N1	-180*	-5	-11%	-1	-209*	-3%
Nc1ccc(CCN2CCN(c3cccc(C(F)(F)F)c3)CC2)cc1	-72*	-4	-3%	0	9	-8%
COC(=O)C1=C(c2ccccc2OCc2ccccc2)C[C@@H]2CC[C@H]1N2C(=O)NCc1ccccc1	x	5	-1%	2	x	x
CC1=C(O)C(=O)[C@H]2O[C@@H]2C1=O	x	x	-12%	x	x	x
CON(C)C(=O)Nc1ccc(Br)c(Cl)c1	x	x	4%	x	x	x
COC(=O)C1=C(c2cccc(OC)c2OC)C[C@@H]2CC[C@H]1N2C(=O)NCCS(C)=O (stereo partly drawn)	6	32	-4%	-1	-163*	0%
COC(=O)C1=C(c2ccccc2OCc2ccccc2)C[C@@H]2CC[C@H]1N2C(=O)NCc1ccc(Br)cc1	-82*	6	-4%	2	0	-3%
Cn1cc(C=C2C(=O)NC(=O)NC2=O)c2ccccc21	-11	-4	0%	-1	-14	-7%
CCOC(=O)C1CCN(Cc2ccc(Cl)nc2)CC1	-3	9	-3%	0	-74*	-8%
N#Cc1ccc(N2CCNCC2)c(F)c1	-76*	-9	-10%	0	u	-1%
CC1(C)OC(c2ccccc2)=C/C(=C/C=C2C(=O)NC(=S)NC2=O)O1	-17	-19	-1%	u	-11	17%
Cc1ccc(OP(=O)(NCc2ccccc2)Oc2ccc(C)cc2)cc1	-87*	-1	-5%	2	-12	0%
C=Cn1c(P(=S)(N2CCOCC2)N2CCOCC2)cc2c1CCCC2	6	-4	-3%	68*	-6	1%
CCOc1ccc(CN2CCN(C(=O)Cc3ccccc3)CC2)cc1	0	-1	-6%	0	-7	2%
CCN(CC)CCNCC(=O)Nc1ccc(Cl)cc1C(=O)c1ccccc1	-95*	-2	-7%	0	-87*	-5%
COC(=O)C1=C(c2ccc(S(C)(=O)=O)cc2)C[C@@H]2CC[C@H]1N2C(=O)N1CCC(C)CC1	-99*	8	-4%	-1	-14	-5%
